A short description of experiment [1]: qHTS RealTime-Glo MT Cell Viability Assay in HepG2 cells - 8 hour (AID 1224873). Note: nearly all actives have a fitted effect of over 55% in size. Note: potency is the fitted concentration of half-maximal effect. Put shortly: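 Real-time viability: cells seeded at 600 per well together with NanoLuc and cell-permeant prosubstrate, compounds added after 5 h incubation. Luminescence tracked at 0, 8, 16, 24, 32 and 40 h of exposure.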
In general terms: qHTS replaces the single test concentration by a dilution series.

A short description of experiment [2]: qHTS RealTime-Glo MT Cell Viability Assay in HEK293 cells - 40 hour (AID 1224874). Note: nearly all actives have a fitted effect of over 50% in size. Note: potency is the fitted concentration of half-maximal effect. The note with it: RealTime-Glo luminescence; max response: hits give low values. Put shortly:
(§1)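 HEK293 cells mixed with RealTime-Glo reagents (NanoLuc plus cell-permeant prosubstrate) at 600 cells/well, preincubated 5 h at 37 C/5% CO2, then given 23 nL compound in DMSO. Nonlytic luminescence from viable cells was read at 0, 8, 16, 24, 32 and 40 h.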

The nature of experiment [3]: A CellTox Green Cytotoxicity Assay to monitor cytotoxicity in HEK293 cells - 24 hour (AID 1224875). Note: series mostly up to about 77 µM; nearly all actives have a fitted effect of over 45% in size. The method in brief:
(§2)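 HEK293 cells premixed with CellTox Green dye were seeded at 600 cells/well and left 5 h at 37 C/5% CO2 before pin transfer of 23 nL compound in DMSO. Fluorescence from dye bound to dead-cell DNA was read during 40 h treatment.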

Experiment [4] in a line: qHTS RealTime-Glo MT Cell Viability Assay in HepG2 cells - 32 hour (AID 1224877). Note: nearly all actives have a fitted effect of over 55% in size. Put shortly: (§3)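 Cell number in HepG2 cultures estimated from NanoLuc luminescence generated by metabolic reduction of a prosubstrate by living cells. The homogeneous, nonlytic format allowed repeated reads at 0, 8, 16, 24, 32 and 40 h of compound exposure.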
Experiment [5] can be described thus: qHTS RealTime-Glo MT Cell Viability Assay in HEK293 cells - 0 hour (AID 1224880). For activity change, negative = cytotoxicity: top concentration of the series differs between compounds. Note: nearly all actives have a fitted effect of over 45% in size. Note: potency is the fitted concentration of half-maximal effect. The method in brief:
as §1

Experiment [6] is described as follows: A CellTox Green Cytotoxicity Assay to monitor cytotoxicity in HEK293 cells - 32 hour (AID 1224881). Note: nearly all actives have a fitted effect of over 40% in size. Note: potency is the fitted concentration of half-maximal effect. Put shortly: as §2
Experiment [7] is described as follows: A CellTox Green Cytotoxicity Assay to monitor cytotoxicity in HepG2 cells - 0 hour (AID 1224882). Note: nearly all actives have a fitted effect of over 35% in size. The method in brief:
(§4)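 HepG2 cells were seeded together with the CellTox Green dye at 600 cells/well, left 5 h at 37 C/5% CO2, then given compounds in DMSO. Fluorescence from dye bound to dead-cell DNA was read repeatedly over 40 h of treatment at 37 C.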

Experiment [8] is described as follows: qHTS RealTime-Glo MT Cell Viability Assay in HepG2 cells - 16 hour (AID 1224885). Note: nearly all actives have a fitted effect of over 50% in size. Note: potency is the fitted concentration of half-maximal effect. Put shortly:
as §3

Experiment [9] is described as follows: qHTS RealTime-Glo MT Cell Viability Assay in HEK293 cells - 24 hour (AID 1224886). For activity change, negative = cytotoxicity: top concentration of the series differs between compounds. Note: nearly all actives have a fitted effect of over 50% in size. Note: potency is the fitted concentration of half-maximal effect. Put shortly: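 Homogeneous bioluminescent viability format in HEK293 cells (600 cells/well). Following 5 h at 37 C/5% CO2, 23 nL compound was pintooled; the signal was measured repeatedly during 40 h incubation.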
The nature of experiment [10]: A CellTox Green Cytotoxicity Assay to monitor cytotoxicity in HEK293 cells - 16 hour (AID 1224888). Note: nearly all actives have a fitted effect of over 35% in size. The method in brief:
as §2

Experiment [11] in a line: A CellTox Green Cytotoxicity Assay to monitor cytotoxicity in HepG2 cells - 8 hour (AID 1224890). Note: nearly all actives have a fitted effect of over 45% in size. Put shortly: as §4
A short description of experiment [12]: qHTS assay to identify small molecule antagonists of the estrogen receptor alpha (ER-alpha) signaling pathway using the BG1 cell line in the presence of 0.1 nM 17-beta-estradiol - cell viability counter screen (AID 1259241). Note: nearly all actives have a fitted effect of over 40% in size. Note: potency is the fitted concentration of half-maximal effect. Put shortly: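 In this screen, hormone-deprived VM7Luc4E2 cells were seeded at 4,000 per well, dosed with compound and 0.1 nM estradiol final, and incubated 22 hr at 37C and 5% CO2; fluorogenic live-cell protease signal reported viability.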

The nature of experiment [13]: qHTS assay to identify small molecule antagonists of the androgen receptor (AR) signaling pathway using the MDA cell line in the presence of 0.5 nM R1881 - cell viability counter screen (AID 1259242). Note: nearly all actives have a fitted effect of over 45% in size. Note: potency is the fitted concentration of half-maximal effect. The method in brief: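 MDA-kb2 cells (human breast carcinoma, stably carrying MMTV-luciferase reporter) were exposed to compounds with 0.5 nM R1881 (final) for 16 hr at 37C, 0% CO2; viability then read as live-cell protease fluorescence (CellTiter-Fluor, 30 min) in the same wells.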

Experiment [14] is described as follows: A CellTox Green Cytotoxicity Assay to monitor cytotoxicity in HepG2 cells - 16 hour (AID 1224876). Note: nearly all actives have a fitted effect of over 45% in size. The method in brief:
as §4

Experiment [15] can be described thus: A CellTox Green Cytotoxicity Assay to monitor cytotoxicity in HepG2 cells - 24 hour (AID 1224878). Note: nearly all actives have a fitted effect of over 45% in size. Put shortly: as §4
Experiment [16] is described as follows: A CellTox Green Cytotoxicity Assay to monitor cytotoxicity in HEK293 cells - 8 hour (AID 1224884). Note: nearly all actives have a fitted effect of over 35% in size. Put shortly:
as §2

Experiment [17] in a line: qHTS RealTime-Glo MT Cell Viability Assay in HEK293 cells - 8 hour (AID 1224887). For activity change, negative = cytotoxicity: top concentration of the series differs between compounds. Note: nearly all actives have a fitted effect of over 50% in size. Note: potency is the fitted concentration of half-maximal effect. Put shortly:
as §1

Experiment [18] is described as follows: qHTS RealTime-Glo MT Cell Viability Assay in HepG2 cells - 0 hour (AID 1224889). Note: nearly all actives have a fitted effect of over 50% in size. Put shortly:
as §3

Experiment [19] in a line: A CellTox Green Cytotoxicity Assay to monitor cytotoxicity in HepG2 cells - 32 hour (AID 1224883). Note: nearly all actives have a fitted effect of over 50% in size. Note: potency is the fitted concentration of half-maximal effect. Put shortly:
as §4

The nature of experiment [20]: A CellTox Green Cytotoxicity Assay to monitor cytotoxicity in HepG2 cells - 40 hour (AID 1224879). Note: nearly all actives have a fitted effect of over 40% in size. Put shortly: as §4

Consider 13 molecules from PubChem BioAssay (Tox21).

The structures appear in SMILES notation. A number with no mark means an inactive call. Inconclusive results are not listed. Active and inactive are the calls of the source. Calls come from the whole dose curve; as a rule, active = well fitted curve in the direction sought with a large enough effect in the repeat runs; inconclusive = weak or mixed curves; inactive = no such curve, though single readings can be large; an effect the other way counts as inactive or inconclusive.
% is set by controls: 0 for no effect and ±100 for the full control effect.

Turning to `Cc1ccc(CCn2c3c(c4cc(Cl)ccc42)CN(C)CC3)cn1`, the Potency result in experiment [1], in [3], in [4], in experiment [6], in experiment [7] and in [8] was “inactive” in each case. Besides, the Potency result in [10], in [11], in experiment [12] and in experiment [13] was “inactive” throughout. For the same molecule, the figures for the Potency in experiment [2], in experiment [5] and in experiment [9] were 21.3 µM (active), 16.9 µM (active) and 9.52 µM (active), respectively.

With `Cc1cc(Nc2ccc(O)cc2)ccc1N`, the Potency was 43.5 µM (active) in experiment [1]; 19.4 µM (active) in [2]; 43.5 µM (active) in experiment [6]; 48.8 µM (active) in experiment [8]; 24.4 µM (active) in experiment [9]; 21.8 µM (active) in experiment [17]. Moreover, the figures for the Potency in [12] and in experiment [13] were 27.2 µM (active) and 48.3 µM (active), respectively. The Potency result in experiment [14], in experiment [15], in experiment [7], in experiment [16], in experiment [10] and in experiment [11] was “inactive” each time.

As to `N[C@@H](CSSC[C@H](N)C(=O)O)C(=O)O`, the viability change, negative = cytotoxic was 3.56% [at 0.29 µM] in experiment [1] and -1.71% [at 0.349 µM] in [13]. Also, the max response in experiment [2] was 2.95%. The activity change is 7.29% [at 0.29 µM, hits give high values] in experiment [3] and 14.4% [at 0.29 µM, hits give high values] in [10]. In addition, the activity change, negative = cytotoxic was -2.71% [at 0.29 µM] in experiment [4] and 0.777% [at 0.29 µM] in [8]. Also, the activity change, negative = cytotoxicity in [5] was 18.3% [at 0.29 µM]; in [9], 9.89% [at 0.29 µM]; in experiment [17] it was 16.3% [at 0.29 µM]; in experiment [18], 0.0589% [at 0.29 µM]; in experiment [12] it was 0.433% [at 0.349 µM]. For the same molecule, the cytotoxicity increase in [6] is 2.69% [at 0.29 µM]; in experiment [16] it was 26.5% [at 0.29 µM].

As for `CCN(CC)CCSC(=O)C(c1ccccc1)c1ccccc1`, the Potency result in experiment [1], in experiment [14], in experiment [4], in experiment [15], in experiment [5] and in experiment [16] was “inactive” each time. The Potency entry in experiment [8], in [9], in experiment [17], in experiment [18], in experiment [11] and in [12] was “inactive” each time. In addition, in experiment [13], the Potency result was “inactive”. Also, the max response in [2] is -12.3%.

In the case of `C(=C/c1ccccc1)/c1ccccc1`, the Potency entry in [1], in experiment [4], in experiment [15], in experiment [5], in experiment [7] and in [19] was “inactive” in each case. Moreover, the Potency entry in experiment [16], in experiment [8], in experiment [9], in [17], in experiment [10] and in experiment [18] was “inactive” each time. Moreover, the Potency entry in [11], in [12] and in [13] was “inactive” in each case. The max response in experiment [2] is -13.3%.

For `CC1(C)C(=O)N(CO)C(=O)N1CO`, the Potency result in [1], in [14], in experiment [4], in experiment [15], in [20] and in experiment [5] was “inactive” in each case. Moreover, the Potency entry in experiment [7], in [19], in experiment [9], in experiment [17], in experiment [18] and in [11] was “inactive” in each case. The Potency entry in experiment [12] and in [13] was “inactive” in each case. Also, the max response in experiment [2] was 2.01%.

For the molecule `O=C(O)c1cccc(Cl)n1`, the Potency entry in [1], in experiment [4], in experiment [15], in [5], in experiment [7] and in experiment [19] was “inactive” each time. Also, the Potency result in experiment [8], in experiment [9], in experiment [17], in experiment [18], in [11] and in [12] was “inactive” throughout. Further, the Potency entry in [13] is “inactive”. Further, the max response in experiment [2] is 7.12%.

In the case of `O=C(Oc1ccccc1)c1cccc(C(=O)Oc2ccccc2)c1`, the Potency result in [1], in [4], in experiment [5], in [7], in [10] and in experiment [18] was “inactive” throughout. For the same molecule, the Potency entry in [11], in experiment [12] and in experiment [13] was “inactive” in each case. Besides, the max response in experiment [2] is 5.48%.

Regarding `OCCN1CN(CCO)CN(CCO)C1`, the Potency entry in experiment [1], in experiment [3], in experiment [14], in experiment [4], in experiment [15] and in experiment [20] was “inactive” in each case. Also, the Potency result in experiment [5], in [6], in [7], in experiment [19], in [16] and in experiment [9] was “inactive” throughout. Also, the Potency result in [17], in experiment [18], in experiment [11], in experiment [12] and in experiment [13] was “inactive” in each case.

With `CS(C)(=O)=O`, the Potency result in [1], in experiment [14], in experiment [4], in experiment [15], in experiment [20] and in [5] was “inactive” each time. Further, the Potency entry in [7], in experiment [19], in experiment [8], in [9], in [17] and in experiment [18] was “inactive” throughout. Also, the Potency result in experiment [11], in experiment [12] and in experiment [13] was “inactive” in each case. Moreover, the max response in experiment [2] is -3.02%. For the same molecule, the Potency in experiment [6] is 19.5 µM (active).

For the molecule `CC(C)C(=O)OCc1ccccc1`, the Potency entry in [1], in experiment [4], in experiment [7], in experiment [8], in experiment [18] and in experiment [12] was “inactive” throughout. For the same molecule, in experiment [13], the Potency result is “inactive”. In addition, in experiment [2], the max response is 18.1%.

Turning to `CC1=C(/C=C/C(C)=C/C=C/C(C)=C\C=O)C(C)(C)CCC1`, the Potency entry in experiment [1], in [14], in experiment [4], in experiment [15], in experiment [5] and in experiment [19] was “inactive” each time. The Potency result in [16], in experiment [8], in experiment [17], in experiment [18], in [11] and in experiment [12] was “inactive” in each case. Further, the Potency result in experiment [13] was “inactive”. For the same molecule, the Potency in [2] is 46.4 µM (active).

For `CCCN(CCc1cccs1)[C@H]1CCc2c(O)cccc2C1`, the Potency result in [1], in experiment [4], in experiment [5], in experiment [7], in experiment [16] and in [8] was “inactive” throughout. Moreover, the Potency result in [18], in experiment [12] and in [13] was “inactive” throughout. Besides, the Potency in experiment [2] was 21.3 µM (active); in experiment [19] it was 23.9 µM (active); in [9], 7.56 µM (active); in experiment [17], 15.1 µM (active).
